The list shows a part of the results. The hit rate among all sequences tested is not known here.
B1: HC531 (peptide)
chain: CAISQAEAALAGNASASA
B2: HC105 (peptide)
chain: CAVVCCIMSYAGNASASA
B3: FS-923 (peptide)
chain: CAYRGRCRKSAGNASASA
B4: FS-152 (peptide)
chain: CAYRGRHRRFAGNASASA
B5: FS-725 (peptide)
chain: CATAQGMKRSAGNASASA
B6: FS-799 (peptide)
chain: CAHTQRNRRSAGNASASA
B7: FS-1221 (peptide)
chain: CAKLRRNRRSAGNASASA
B8: HC358 (peptide)
chain: CATVSGFVSLAGNASASA
B9: HC2451 (peptide)
chain: CAEDEVPCHRAGNASASA
B10: FS-182 (peptide)
chain: CANRERSKRDAGNASASA
B11: FS-997 (peptide)
chain: CAGGGRSKRDAGNASASA
B12: HC1503 (peptide)
chain: CAPLTNSRGEAGNASASA
B13: HC344 (peptide)
chain: CANWAKVLVVAGNASASA
B14: FS-700 (peptide)
chain: CAPLTRSKRDAGNASASA
B15: HC784 (peptide)
chain: CAQGYKVLVLAGNASASA
B16: FS-884 (peptide)
chain: CATRSRSERDAGNASASA
B17: FS-281 (peptide)
chain: CAPRAKVKREAGNASASA
B18: HC1174 (peptide)
chain: CATRCHCGAEAGNASASA
B19: HC1270 (peptide)
chain: CAHDSPDAELAGNASASA
B20: HC2080 (peptide)
chain: CAVVCCSMCYAGNASASA
B21: FS-622 (peptide)
chain: CAQEVRSKRDAGNASASA
B22: FS-934 (peptide)
chain: CAKERRSKRDAGNASASA
B23: FS-1603 (peptide)
chain: CAPRALRKRDAGNASASA
B24: FS-485 (peptide)
chain: CAQWHLSKRDAGNASASA
B25: FS-2913 (peptide)
chain: CAREKKADRDAGNASASA
B26: HC2525 (peptide)
chain: CASTPCSLHLAGNASASA
B27: HC2326 (peptide)
chain: CAEMPCHRPSAGNASASA
B28: FS-1552 (peptide)
chain: CAPRYRRKRHAGNASASA
B29: FS-143 (peptide)
chain: CASAHREPRLAGNASASA
B30: FS-105 (peptide)
chain: CAVLSRDGRKAGNASASA
B31: HC1004 (peptide)
chain: CAVLSGKPAIAGNASASA
B32: FS-720 (peptide)
chain: CASKKRKKKHAGNASASA
B33: FS-145 (peptide)
chain: CASATRRKRHAGNASASA
B34: FS-1430 (peptide)
chain: CAVLSRRKRHAGNASASA
B35: HC1187 (peptide)
chain: CARNMWSGTFAGNASASA
B36: HC1085 (peptide)
chain: CAIDILAGYGAGNASASA
B37: HC895 (peptide)
chain: CATFTIETITAGNASASA
B38: FS-1826 (peptide)
chain: CARKDRGASKAGNASASA
B39: HC1492 (peptide)
chain: CACDLDPQARAGNASASA
B40: FS-2135 (peptide)
chain: CAREKRRQRNAGNASASA
B41: FS-488 (peptide)
chain: CAREKRPSRSAGNASASA
B42: FS-1819 (peptide)
chain: CAREKRRGVTAGNASASA
B43: FS-757 (peptide)
chain: CADLSRPSRSAGNASASA
B44: FS-2256 (peptide)
chain: CAREKRWSVSAGNASASA

Target: furin, P09958
Sequence (P09958 whole entry): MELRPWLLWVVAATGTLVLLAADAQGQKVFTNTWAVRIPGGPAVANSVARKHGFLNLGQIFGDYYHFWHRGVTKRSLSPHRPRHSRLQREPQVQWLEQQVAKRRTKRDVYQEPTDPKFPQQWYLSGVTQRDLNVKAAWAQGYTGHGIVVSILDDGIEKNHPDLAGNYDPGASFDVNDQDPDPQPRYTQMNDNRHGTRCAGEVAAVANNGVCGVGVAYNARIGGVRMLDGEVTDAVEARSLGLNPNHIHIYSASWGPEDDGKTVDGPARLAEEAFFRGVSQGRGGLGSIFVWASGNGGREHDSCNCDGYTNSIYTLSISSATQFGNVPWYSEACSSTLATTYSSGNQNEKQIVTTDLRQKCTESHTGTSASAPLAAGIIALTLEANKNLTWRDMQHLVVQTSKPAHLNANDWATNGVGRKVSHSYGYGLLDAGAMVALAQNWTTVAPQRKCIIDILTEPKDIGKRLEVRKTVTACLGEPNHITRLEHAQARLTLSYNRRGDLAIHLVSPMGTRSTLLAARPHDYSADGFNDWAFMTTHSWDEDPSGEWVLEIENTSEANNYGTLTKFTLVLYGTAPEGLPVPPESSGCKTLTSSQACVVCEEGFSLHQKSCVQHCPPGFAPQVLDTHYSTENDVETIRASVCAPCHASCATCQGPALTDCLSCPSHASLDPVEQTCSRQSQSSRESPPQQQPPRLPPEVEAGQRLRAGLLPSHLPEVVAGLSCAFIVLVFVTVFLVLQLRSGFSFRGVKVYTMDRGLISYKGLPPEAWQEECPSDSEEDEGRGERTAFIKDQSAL
Assay: furin cleavage Z-score vs untreated control; higher = more cleavage, active = 3.5 or more, inactive = 1 or less, 8 variable residues between constant flanks
Outline: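 Purified furin digested bead-held 8-mer peptide–cDNA fusions at 1:10 enzyme:substrate in 0.01 ml of 50 mM HEPES pH 7.5 with CaCl2 and NaCl for 7.5, 15 or 30 min. The cleavage Z-score compares sequencing counts of released DNA with furin-free reactions on a log scale, with lowess adjustment and median absolute deviation scaling.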

| Sequence | furin cleavage Z-score (7.5 min) | furin cleavage Z-score (15 min) | furin cleavage Z-score (30 min) |
| --- | --- | --- | --- |
| B1 | -1.47 (inactive) | -0.433 (inactive) | -1.7 (inactive) |
| B2 | 1.49 | 0.708 (inactive) | 1.08 |
| B3 | 0.471 (inactive) | 1.55 | 0.866 (inactive) |
| B4 | 5.94 (active) | 6.27 (active) | 6.98 (active) |
| B5 | 1.25 | 1.19 | -0.124 (inactive) |
| B6 | 11.3 (active) | 12.6 (active) | 10.4 (active) |
| B7 | 5.36 (active) | 6.08 (active) | 4.35 (active) |
| B8 | 0.667 (inactive) | -0.762 (inactive) | 1.14 |
| B9 | 1.14 | 0.677 (inactive) | 1.09 |
| B10 | 13.6 (active) | 14.6 (active) | 10.7 (active) |
| B11 | 12.9 (active) | 11.9 (active) | 8.83 (active) |
| B12 | -0.174 (inactive) | -0.452 (inactive) | 1.07 |
| B13 | 0.338 (inactive) | -0.0162 (inactive) | 1.26 |
| B14 | 15 (active) | 15 (active) | 10.2 (active) |
| B15 | -0.106 (inactive) | -0.421 (inactive) | -0.768 (inactive) |
| B16 | 2.38 | 3.17 | 0.745 (inactive) |
| B17 | 11.8 (active) | 10.8 (active) | 7.73 (active) |
| B18 | -0.133 (inactive) | -0.874 (inactive) | -0.744 (inactive) |
| B19 | -0.658 (inactive) | -0.493 (inactive) | -0.66 (inactive) |
| B20 | 0.362 (inactive) | -0.833 (inactive) | 2.39 |
| B21 | 14.6 (active) | 15.6 (active) | 10.9 (active) |
| B22 | 12.1 (active) | 12.8 (active) | 8.75 (active) |

| Sequence | furin cleavage Z-score (7.5 min) | furin cleavage Z-score (15 min) | furin cleavage Z-score (30 min) |
| --- | --- | --- | --- |
| B23 | 9.96 (active) | 9.61 (active) | 8.35 (active) |
| B24 | 0.736 (inactive) | 2.32 | 1.82 |
| B25 | 0.241 (inactive) | -0.361 (inactive) | -1.01 (inactive) |
| B26 | 0.933 (inactive) | 1.1 | 1.05 |
| B27 | 0.275 (inactive) | 1.07 | -0.483 (inactive) |
| B28 | 10.8 (active) | 11.7 (active) | 10.8 (active) |
| B29 | -0.537 (inactive) | -2.16 (inactive) | -0.735 (inactive) |
| B30 | -1.15 (inactive) | 0.968 (inactive) | 0.203 (inactive) |
| B31 | -1.21 (inactive) | -0.08 (inactive) | -0.703 (inactive) |
| B32 | -0.105 (inactive) | 0.768 (inactive) | 1.79 |
| B33 | 10.8 (active) | 9.07 (active) | 8.87 (active) |
| B34 | 13.5 (active) | 13.1 (active) | 9.48 (active) |
| B35 | 1.59 | -0.0231 (inactive) | 2.71 |
| B36 | 0.177 (inactive) | -2.37 (inactive) | -1.48 (inactive) |
| B37 | -1.54 (inactive) | -0.657 (inactive) | -0.39 (inactive) |
| B38 | -0.0944 (inactive) | -0.514 (inactive) | 0.14 (inactive) |
| B39 | -0.128 (inactive) | -0.812 (inactive) | -1.68 (inactive) |
| B40 | 2.7 | 5.06 (active) | 5.01 (active) |
| B41 | 3.53 (active) | 6.66 (active) | 4.77 (active) |
| B42 | 0.463 (inactive) | -0.946 (inactive) | 0.55 (inactive) |
| B43 | 0.456 (inactive) | 1.72 | 2.66 |
| B44 | 0.749 (inactive) | 1.64 | 3.68 (active) |
